Source: PubChem (National Center for Advancing Translational Sciences (NCATS))
A selection: hits, their analogues and other compounds. The true share with any hit is near 3.9%.
Luciferase inh: inhibitors of firefly luciferase; P08659; purified firefly luciferase, luminescence, 8 min; Potency, µM (doses to about 57.1 µM), usual class: inhibitors; 72,000 tested, 2.2% active; AID 411; further: nearly all actives have a fitted effect of over 40% in size
Target sequence (P08659 whole entry, looked up): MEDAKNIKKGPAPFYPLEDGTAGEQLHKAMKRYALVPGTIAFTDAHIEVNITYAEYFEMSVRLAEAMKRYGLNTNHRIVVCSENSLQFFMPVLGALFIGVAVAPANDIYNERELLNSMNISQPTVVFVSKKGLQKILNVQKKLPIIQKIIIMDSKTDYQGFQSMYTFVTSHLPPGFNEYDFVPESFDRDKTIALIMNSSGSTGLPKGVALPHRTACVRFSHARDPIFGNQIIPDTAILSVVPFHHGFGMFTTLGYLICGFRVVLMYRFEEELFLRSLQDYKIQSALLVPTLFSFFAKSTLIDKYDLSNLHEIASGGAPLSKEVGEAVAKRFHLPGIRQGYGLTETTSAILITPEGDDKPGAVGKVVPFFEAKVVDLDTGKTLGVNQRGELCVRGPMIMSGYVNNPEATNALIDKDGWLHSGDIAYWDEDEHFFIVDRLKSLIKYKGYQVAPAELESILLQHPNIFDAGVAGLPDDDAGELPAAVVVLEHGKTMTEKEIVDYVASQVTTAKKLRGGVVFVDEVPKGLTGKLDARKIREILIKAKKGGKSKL
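Titration-based qHTS; buffer 50 mM imidazole pH 7.2, 50 mM KCl, 7 mM MgCl2, 10 uM ATP, 0.01% Tween 20, 0.05% BSA; luciferase/luciferin detector mix added after compound; 8 min, ambient; luminescence.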
Bst PK mod: pyruvate kinase (B. stearothermophilus) modulation | purified pyruvate kinase, luminescence ATP production; ribose 5-phosphate activator present at AC10 | Potency, µM | 51,000 tested, 1.2% active | AID 361; in the data active means potency below about 11 µM; inconclusive means mostly about 12 µM to 25 µM;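 the screen sought inhibitors and activators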
ERK AVP inh: inhibitors of vasopressin-stimulated ERK signaling pathway | HEK293-V1b, vasopressin-stimulated pERK AlphaScreen | Potency, µM (series often up to 57.5 µM), usual class: inhibitors | 72,000 tested, 0.99% active; further: nearly all actives have a fitted effect of over 55% in size
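Overnight-seeded V1b-HEK293 cells in 1% FBS got compound, then vasopressin (25 nM final, 5 min, 37C), then lysis buffer. AlphaScreen detection of phospho-ERK; activity normalized to basal and full-stimulation controls.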
GBA mod: human lysosomal glucosylceramidase modulation; P04062; purified enzyme, resorufin glucoside fluorescence (screen aimed at inhibitors), 20 min; Potency, µM; 48,000 tested, 1.1% active; in the data active means potency below about 15 µM; inconclusive means mostly about 16 µM to 33 µM;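 further: the screen sought inhibitors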
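Compounds titrated against 0.2 nM normal enzyme, 30 uM resorufin beta-D-glucopyranoside substrate, citrate/phosphate buffer with taurocholate and tween-20, pH 5.9. Reaction ran 20 min at room temperature; fluorescence (Ex 548/Em 600) gave AC50.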
Hits are given with their value; – = inactive; ? = inconclusive; · = not tested or not shown; ! = not active in a repeat; [ ] = another dose, or the depositor's remark. Unless noted, the call rests on the fitted dose curve; in most records, active means well fitted curve in the direction sought with a large enough effect; inconclusive means small, poorly fitted or top-dose-only effect, or another doubt; inactive means no such curve, though single readings can be large; an effect the other way counts as inactive or inconclusive.

SMILES	Luciferase inh	Bst PK mod	ERK AVP inh	GBA mod
O=C(Nc1cccnc1)c1cn(-c2ccccc2)nc1-c1cccs1	10µM	10.2	?	–
CCCCOc1ccc(C(=O)Nc2ccncc2)cc1	–	·	–	6.2
CCCn1c(=N)n(CC(=O)C(C)(C)C)c2ccccc21	–	–	?	4.4
CCN(CCCNC(=O)C1CCC(=O)N1C1CCCC1)c1cccc(C)c1 (centres undefined)	–	–	–	–
COc1ccc(-c2nc(CS(=O)(=O)CC(=O)NCCc3cc(OC)ccc3OC)c(C)o2)cc1	–	–	–	–
Cc1cccc(NC(=O)c2ccc(NS(=O)(=O)c3c(C)noc3C)cc2)c1	–	–	–	12
O=C(c1ccco1)N1CCC2(CCN(Cc3nccs3)CC2)CC1	–[11.4 µM]	·	–	·
O=C(c1cc(-c2ccc(Cl)cc2)on1)N1CCOCC1	13µM	·	?	–
CO/N=C(\C(=O)NC1C(=O)N2C(C(=O)OCOC(=O)C(C)(C)C)=C(/C=C\c3scnc3C)CSC12)c1csc(N)n1 (centres undefined)	·	·	–	·
CCOC(=O)Nc1ccc(C(=O)Oc2ccccc2)c(O)c1	–	·	–	?
Oc1ccccc1Nc1ncnc2c1oc1ccccc12	–	–	–	–
CC(C)(C)c1ccc(C(=O)Nc2cnccn2)cc1	3.98µM	5.58	–	–
COc1cc(CNc2ccc(C)c(C)c2)cc(OC)c1OC	–	·	40µM	·
CC[C@@H](c1ccccc1)n1c(=O)n2n(c1=O)[C@H]1[C@H](O)[C@H]3O[C@H]3C(=O)[C@H]1CC2	–[11.4 µM]	·	–[11.5 µM]	·
CCC1=C(OC(=O)N(CC)CC)N2C(=O)OC(=NCCOC)[C@]2(C)[C@H]2C1=CC[C@H]1C(=O)N(CC(=O)OC)C(=O)[C@H]12	·	·	–	·
CC(=O)N(C)c1ccc(NC(=O)c2ccco2)cc1	–	?	–	–
FC(F)(F)c1cc(-c2ccccc2)nc(NCC2CCCO2)n1 (centres undefined)	–	–	–	·
Cc1ccc2nc3nc4ccc[nH]c4cc3c2c1	–[11.4 µM]	·	–[11.5 µM]	·
CN(C)S(=O)(=O)N1CCN(CC(O)COc2ccc(C(=O)c3ccccc3)cc2)CC1 (centres undefined)	–	–	31.6µM	–
COC(=O)COc1cccc(NC(=O)COc2ccccc2)c1	–	·	–	·
O=C(C1CCN(S(=O)(=O)c2cccc3cccnc23)CC1)N1CCN(c2ccc(Cl)cc2)CC1	–	·	7.9µM	·
CN(C)CCCNc1cc(O)c2c(c1O)C(=O)c1ccccc1C2=O	–[11.4 µM]	·	–[11.5 µM]	·
Clc1ccc(-n2ncc3c(N4CCCC4)ncnc32)cc1	?	–	·	·
O=C(Nc1ccc(C(=O)N2CCOCC2)cc1)Nc1cccc(Cl)c1	16µM	·	–	–
Cc1cc(C(=O)Nc2ccc3c(c2)OCCO3)c(C)o1	16µM	–	?	–
SMILES	Luciferase inh	Bst PK mod	ERK AVP inh	GBA mod
CC1CCc2nc(NC(=O)Cc3cccs3)sc2C1 (centres undefined)	–	·	–	–
Nc1nc(SCCc2ccccc2)c2[nH]cnc2n1	–[11.4 µM]	·	–[11.5 µM]	·
COc1ccc(-c2nnc3sc(CN4C(=O)c5ccccc5C4=O)nn23)cc1	–	–	–	·
CCCCn1c(=N)n(CC(=O)C(C)(C)C)c2ccccc21	–	–	–	–
COCCn1c(=O)cnc2cnc(OC)nc21	–[11.4 µM]	·	–	·
NC(=O)c1ccc(-c2ccc(Br)cc2)o1	–	5.1	–	–
O=C1NC(c2cccs2)Nc2sc3c(c21)CCCC3 (centres undefined)	–	2.9	?	–
O=c1c(-c2cccc(Cl)c2)nc2cncnc2n1Cc1ccc(F)cc1	–[11.4 µM]	·	?	·
CC(=O)N1CC=CC1(CC(C)C)C(=O)NCC1CC1 (centres undefined)	·	·	–	·
CCCCOc1ccc(-c2nnc(-c3ccncc3)o2)cc1	–	5.6	–	–
O=C(NCCN1CCOCC1)c1ccc2c(c1)ncn2C1CCCCC1	–	–	–	14.7
COc1ccccc1CN1CC[C@@]2(CCCN(C(=O)c3cccn3C)C2)C1	–[11.4 µM]	·	–	·
COc1cccc(Cn2c(=O)c(CCc3ccccc3)nc3cnc(N4CCN(C)CC4)nc32)c1	–[11.4 µM]	·	–	·
COc1ccccc1N1CCN(S(=O)(=O)c2ccc(Cl)s2)CC1	–	11	–	–
COc1ccccc1CNc1cc(-c2ccccc2Cl)ncn1	–[2.29 µM]	·	?	·
Cc1cnc(C(=O)Nc2ccc3c(c2)CCC3)cn1	16µM	–	–	–
COc1ccccc1-c1cc(NCc2cccc(C)c2)ncn1	–[2.29 µM]	·	?	·
Cc1nnc(SCC2=C(C(=O)O)N3C(=O)C(NC(=O)Cn4cnnn4)[C@@H]3SC2)s1 (some centres undefined)	·	·	–	·
CN1CCc2c(sc3c2C(=O)NC(c2cn(Cc4ccccc4)c4ccccc24)N3)C1 (centres undefined)	–	·	12.6µM	·
COC1OC2COC(c3ccccc3)OC2C(O)C1O (centres undefined)	·	·	–	·
CSc1ccccc1N=Cc1nc(-c2ccccc2)oc1O	?	·	–	·
Cc1ccc(S(=O)(=O)/C=C\C#N)cc1	–	·	20µM	·
